Outcome data for 40 compounds are collected here from PubChem BioAssay (Tox21).

Results filed as inconclusive are left out. Calls of active or inactive are those of the source. The call rests on the fitted dose curve; in most records, active means well fitted inhibition curve with a large enough effect in the repeat runs; inconclusive means weak or mixed curves, or effect the other way; inactive means no such curve, though single readings can be large or run the other way.

A short description of the test: qHTS assay to identify small molecule antagonists of the retinoic acid receptor (RAR) signaling pathway (AID 1159552; further: nearly all actives have a fitted effect of over 50% in size). Particulars: C3RL4 RARE luciferase reporter, retinol-stimulated, 6 h; series mostly up to 92.4 µM. The source says:
National Center for Advancing Translational Sciences [NCATS]
NIH Chemical Genomics Center [NCGC]
U.S. Environmental Protection Agency [EPA]
National Institutes of Environmental Health Sciences [NIEHS]
National Toxicology Program [NTP]
U.S. Food and Drug Administration [FDA]
All-trans Retinoic acid (atRA) is the potent natural metabolite of retinol and plays an important role in normal embryonic development and maintenance of cellular phenotype in adult animals. atRA is the activating ligand for the retinoic acid receptors (RARs) which form heterodimers with retinoid X receptors (RXRs) on the retinoic acid response element (RARE). Through activation of the RAR/RXRs nuclear receptors, atRA regulates the transcription of a large number of protein-coding genes and regulatory RNAs. Intracellular levels of atRA are controlled by the retinol signaling pathway (RSP) that regulates the biosynthesis and catabolism of atRA to maintain physiological levels. Chemicals that interfere with the RSP can cause abnormal intracellular levels of atRA and therefore are potential developmental toxicants. To assess compounds for the potential adverse effect on embryonic development through interfering with retinol signaling, a cell-based RARE luciferase reporter gene assay was used. C3RL4 cell line (OARSA/CFSAN/FDA, Laurel, MD) was used to screen Tox21 10K compound library for identifying inhibitors of the RSP.
Tox21 Assay Protocol Summary:
C3RL4 cells were seeded at 1,000/well in 4 uL of assay medium into white solid 1,536-well tissue culture plates (Greiner Bio-One North America Inc. Monroe, NC) using a Multidrop Combi (Thermo Scientific, Waltham, MA) dispenser. After incubation at 37 C and 5% CO2 for an overnight, 23 nL of compounds dissolved in DMSO, positive control or DMSO only were transferred by a Pintool station (Kalypsys, San Diego, CA). One ul of 1 uM (final concentration) of Retinol was added right after the compound addition by using a Flying Reagent Dispenser (FRD) (Aurora Discovery, San Diego, CA). After 6 hr incubation at 37 C and 5% CO2, 5 uL of Amplite Luciferase reagent (AAT Bioquest Inc. Sunnyvale, CA) was added to each assay plate using an FRD. Luminescence was quantified on a ViewLux plate reader (PerkinElmer, Waltham, MA) after 30 min incubation at room temperature.
Take `CCCCCCCCS`: the result was inactive. As for `N#Cc1ccc(CC(=O)c2cccc(C(F)(F)F)c2)cc1`, the entry is “inactive”; as for `O=C(OCCCCCOC(=O)c1ccccc1)c1ccccc1`, “inactive”; as for `C1=COCCC1`, “inactive”. For the compound `CC(=O)Nc1cccc(N)c1`, the outcome was inactive.

For `CCCCCCCCOCCCN`, the outcome was inactive.

For `Nc1ccc(-c2ccc(F)cc2)cc1`, the outcome was inactive.

As to `Cc1ccc(S(=O)(=O)NC(=O)NC2CCCC2)cc1`, the compound was classed as inactive. To `CCCCCCCCCCCC(=O)OCC` belongs “inactive”. In the case of `O=C(OCCOCCOCCOC(=O)c1ccccc1)c1ccccc1`, the result was inactive. To `CC(C)(O)C(=O)O` belongs “inactive”. To `O=C(O)CNc1ccccc1` belongs “inactive”; to `Cc1cc(C)n(CO)n1`, “inactive”; to `C=C[Si]1(C)O[Si](C)(C=C)O[Si](C)(C=C)O[Si](C)(C=C)O1` (stereo not given), “inactive”. For `O=C(O)CCc1nc2ccccc2[nH]1`, the compound was classed as inactive.

For `CCCC(=O)OCc1ccccc1`, the result was inactive. With `O=C1c2ccccc2C(=O)C1c1ccc2cc(S(=O)(=O)O)cc(S(=O)(=O)O)c2n1`, the outcome was inactive. For `OCC(O)c1ccccc1` (stereo not given), the compound was classed as inactive. For `COc1ccc(CN(CCN(C)C)c2ncccn2)cc1`, the outcome was inactive. For the compound `CC1=C(C)C(=O)C(CCCCC#CCCCC#CCO)=C(C)C1=O`, the compound was classed as inactive. As for `O=C(NC1CCN(CCc2c[nH]c3ccccc23)CC1)c1ccccc1`, the outcome was inactive. On to `C/C(=C(\CCO)SS/C(CCO)=C(\C)N(C=O)Cc1cnc(C)nc1N)N(C=O)Cc1cnc(C)nc1N`, for which the compound was classed as inactive. As for `CC(C)Cc1nccs1`, the entry is “inactive”; as for `CC(O)CN` (stereo not given), “inactive”. For the compound `CC(=O)CC/C=C(\C)CC/C=C(\C)CC/C=C(\C)CCC=C(C)C`, the result was inactive.

As to `CCOC(C)OCC`, the call was inactive. As to `CCc1ccc(C(=O)C(C)CN2CCCCC2)cc1` (stereo not given), the outcome was inactive.

`CCCc1ccc(OC)cc1`: the call was inactive. Regarding `O=C(C1CCCCC1)N1CC(=O)N2CCCc3ccccc3C2C1` (stereo not given), the call was inactive. To `c1ccc(CN(Cc2ccccc2)Cc2ccccc2)cc1` belongs “inactive”; to `COC(=O)c1cc(Cl)ccc1[N+](=O)[O-]`, “inactive”; to `CCC(C)C1N=C(C)C(C)S1` (stereo not given), “inactive”. As for `CCC(C(=O)O)c1ccc(N2Cc3ccccc3C2=O)cc1` (stereo not given), the entry is “inactive”. As for `C=CC(=O)OCCCCCCCCCC`, the entry is “inactive”; as for `COc1cccc([C@H](O)C2CCN(CCc3ccc(F)cc3)CC2)c1OC`, “inactive”. As for `CC(C)(Cc1c[nH]c2ccccc12)NCC(O)COc1ccccc1C#N` (stereo not given), the result was inactive. Consider `CCC(CC)C(=O)O`, for which the call was inactive. As for `O=C(c1ccco1)N1CCNCC1`, the entry is “inactive”. With `O=C(O)c1cccc(C(=O)O)c1C(=O)O`, the outcome was inactive. Take `CC(C)NC(=O)c1ccccc1N`: the outcome was inactive.
